According to the supplement of paper PMC10127200:
Counter-ions that a name gives are not always drawn.

Legend:
Assay in all cases: Euclidean distance of Cell Painting phenotypic profile (signed KS, 77 features) to DMSO centroid (dimensionless distance); 5 or 10 uM (library dependent); higher = stronger phenotypic change vs DMSO (phenoactivity)
Settings in all cases: 48 h
786-O = tested on: 786-O
Method in brief: (§1)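 Phenoactivity is defined as the Euclidean distance from a compound profile to the median vehicle profile. Each profile comprised 77 Harmony features, scored as signed Kolmogorov-Smirnov statistics versus same-plate vehicle wells, then plate-position corrected, correlation-weighted and replicate-averaged at the top dose. Five cancer lines and one healthy fibroblast line were exposed to library compounds for 48 h at 10 or 5 uM (0.1% DMSO final).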

A549 = tested on: A549
Method in brief: as §1

DU145 = tested on: DU145
Method in brief: as §1

FB = tested on: FB
Method in brief: as §1

HEPG2 = tested on: HEPG2
Method in brief: as §1

OVCAR4 = tested on: OVCAR4
Method in brief: as §1

Row | Compound | Euclidean distance (786-O) | Euclidean distance (A549) | Euclidean distance (DU145) | Euclidean distance (FB) | Euclidean distance (HEPG2) | Euclidean distance (OVCAR4)
1 | CC1(C)Cc2c(sc(NC(=O)c3ccn[nH]3)c2C(N)=O)C(C)(C)O1 | 0.808 | 0.814 | 1.54 | 1.43 | 0.816 | 1.06
2 | CC(C)NNC(=O)c1ccncc1 [Iproniazid] | 1.02 | 0.606 | 0.811 | 1.08 | 0.379 | 1.18
3 | CCCS(=O)(=O)Nc1ccc(F)c(C(=O)c2c[nH]c3ncc(-c4ccc(Cl)cc4)cc23)c1F [Vemurafenib (PLX4032. RG7204)] | 1.14 | 1.53 | 1.68 | 1.23 | 2.32 | 1.06
4 | O=C(Nc1ccccc1-c1cn2c(CN3CCNCC3)csc2n1)c1cnc2ccccc2n1 | 6.03 | 5.64 | 5.63 | 5.74 | 5.23 | 5.14
5 | CCCN[C@H]1CCc2nc(N)sc2C1 [Pramipexole dihydrochloride] | 0.969 | 0.801 | 1.16 | 1.09 | 0.46 | 1.16
6 | O=C(O)c1ccccc1OP(=O)(O)O [Fosfosal] | 0.982 | 0.849 | 0.86 | 0.671 | 0.711 | 1.11
7 | CCCC(CCC)C(=O)O [Divalproex Sodium] | 1.31 | 0.566 | 0.425 | 0.846 | 0.404 | 0.812
8 | COC(=O)C1=C(C)NC(C)=C(C(=O)OC(C)C)C1c1cccc2nonc12 (stereo not given) [Isradipine] | 1.36 | 1.33 | 1.21 | 1.42 | 1.56 | 1.1
9 | O=C(O)[C@H]1O[C@@H](Oc2cc3oc(-c4ccccc4)cc(=O)c3c(O)c2O)[C@H](O)[C@@H](O)[C@@H]1O [Baicalin] | 1.89 | 0.742 | 1.25 | 1.48 | 0.763 | 1.22
10 | CCOc1cc(N)c([N+](=O)[O-])cc1C(=O)NC1CCN(CC2CC=CCC2)CC1 (stereo not given) [Cinitapride Hydrogen Tartrate] | 1.33 | 1.05 | 1.38 | 1.21 | 0.924 | 1.57
11 | COc1ccc(CN2C3CC2CN(c2ccc(-c4cc(OCC(C)(C)O)cn5ncc(C#N)c45)cn2)C3)cn1 [Selpercatinib (LOXO-292. ARRY-192)] | 0.919 | 2.72 | 0.961 | 1.56 | 0.545 | 1.15
12 | Cc1cn([C@H]2C[C@H](N=[N+]=[N-])[C@@H](CO)O2)c(=O)[nH]c1=O [Zidovudine] | 1.52 | 0.708 | 1.19 | 1.2 | 1.54 | 0.957
13 | C[C@@H](O)[C@H]1C(=O)N2C(C(=O)O)=C([C@H]3CCCO3)S[C@H]12 [Faropenem Sodium] | 1.24 | 0.485 | 1 | 0.587 | 0.554 | 0.718
14 | O=C(Nc1cccc(Nc2ncc(Br)c(NCCc3cnc[nH]3)n2)c1)N1CCCC1 | 2.94 | 3.51 | 3.14 | 3.05 | 2.43 | 3.33
15 | COc1cc2nc(N(C)CCCNC(=O)C3CCCO3)nc(N)c2cc1OC (stereo not given) [Alfuzosin HCl] | 0.985 | 0.664 | 0.632 | 0.744 | 0.675 | 0.907
16 | CN1CCc2c(c3ccccc3n2Cc2ccccc2)C1 [Mebhydrolin napadisylate] | 1.27 | 1.06 | 0.544 | 1.03 | 1.31 | 1.49
17 | O=C(O)C1=C(CSc2nnnn2CS(=O)(=O)O)CS[C@@H]2[C@H](NC(=O)[C@H](O)c3ccccc3)C(=O)N12 [Cefonicid sodium] | 0.931 | 0.892 | 0.858 | 1.26 | 0.665 | 1.46
18 | Nc1c(Br)cc(Br)cc1CN[C@H]1CC[C@H](O)CC1 [Ambroxol] | 1.17 | 0.59 | 0.867 | 0.611 | 0.645 | 0.78
19 | O=c1c(O)c(-c2ccc(O)c(O)c2)oc2cc(O)ccc12 [Fisetin] | 0.642 | 0.833 | 1.17 | 0.987 | 0.906 | 0.911
20 | CCOC(=O)C1=C(COCCN)NC(C)=C(C(=O)OC)C1c1ccccc1Cl (stereo not given) [Amlodipine] | 0.785 | 0.917 | 0.877 | 1.06 | 1.06 | 0.837
21 | CC1=NN(c2ccccc2)C(=O)C1 [Edaravone] | 1.25 | 1.04 | 0.819 | 0.807 | 1.31 | 1.02
22 | CCCCCN(C)CCC(O)(P(=O)(O)O)P(=O)(O)O [Ibandronate sodium] | 1.42 | 1.09 | 0.856 | 1.59 | 1.38 | 1.49
23 | Clc1ccc(COC(Cn2ccnc2)c2ccc(Cl)cc2Cl)cc1 (stereo not given) [Econazole] | 1.06 | 1.25 | 0.98 | 1.02 | 1.09 | 0.709
24 | C[C@H](CCC(=O)O)[C@H]1CC[C@H]2[C@@H]3CC[C@@H]4C[C@H](O)CC[C@]4(C)[C@H]3C[C@H](O)[C@]12C [Deoxycholic acid] | 0.886 | 0.94 | 0.997 | 0.74 | 0.87 | 1.36
25 | O=C(O)[C@@H](S)[C@@H](S)C(=O)O [Succimer] | 1.49 | 1.41 | 1.53 | 1.35 | 0.53 | 1.55
